Measured values reported in article PMC5540273 (PLoS ONE, 2017).

Key:
Conditions in all cases: concentration: 1 μM, replicates: in singlicate; n = 1
DYRK1B = test system: DYRK1B
DYRK2 = test system: DYRK2
EGFR = test system: EGFR
EIF2AK1 = test system: EIF2AK1
EPHA1 = test system: EPHA1
EPHA2 = test system: EPHA2
EPHA3 = test system: EPHA3
EPHA4 = test system: EPHA4
EPHA5 = test system: EPHA5
EPHA6 = test system: EPHA6
EPHA7 = test system: EPHA7
EPHA8 = test system: EPHA8
EPHB1 = test system: EPHB1
EPHB2 = test system: EPHB2
EPHB3 = test system: EPHB3
EPHB4 = test system: EPHB4
EPHB6 = test system: EPHB6
ERBB2 = test system: ERBB2
ERBB3 = test system: ERBB3
ERBB4 = test system: ERBB4
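Further: KINOMEscan kinase panel screen.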

Structure (SMILES)	%Inh (DYRK1B) [%]	%Inh (DYRK2) [%]	%Inh (EGFR) [%]	%Inh (EIF2AK1) [%]	%Inh (EPHA1) [%]	%Inh (EPHA2) [%]	%Inh (EPHA3) [%]	%Inh (EPHA4) [%]	%Inh (EPHA5) [%]	%Inh (EPHA6) [%]	%Inh (EPHA7) [%]	%Inh (EPHA8) [%]	%Inh (EPHB1) [%]	%Inh (EPHB2) [%]	%Inh (EPHB3) [%]	%Inh (EPHB4) [%]	%Inh (EPHB6) [%]	%Inh (ERBB2) [%]	%Inh (ERBB3) [%]	%Inh (ERBB4) [%]
Cc1ccc(O)cc1Nc1ccnc2cc(-c3ccc(CN4CCCCC4)o3)ccc12 [GW557777]	0	2	46	0	99.7	94.5	94.9	96.2	99.8	90	0	99.7	100	98.9	95.3	99.7	83	0	7	0
O=C(Nc1n[nH]c2nc(-c3cccc(O)c3)ccc12)C1CC1 [SB-711805]	86	79	5	0	13	0	19	0	0	15	11	30	14	0	1	5	48	0	0	0
NCCC(NC(=O)c1cc(Br)c(-c2ccnc3[nH]ccc23)s1)c1ccccc1.O=C(O)C(F)(F)F.O=C(O)C(F)(F)F (centres unmarked) [GSK1307810]	70	57	19	0	10	1	35	0	0	0	3	11	4	0	0	0	27	39	19	21
O=C(Nc1n[nH]c2nc(-c3ccccc3)ccc12)C1CC1 [SB-708999]	0	12	1	0	15	15	0	0	2	0	7	9	0	20	11	3	41	35	67	0
CCNC(=O)/C=C/c1n[nH]c2cc(Sc3ccccc3C(=O)NC)ccc12	0	7	23	29	9	7	0	5	42	16	0	0	0	1	10	14	20	16	3	1
COc1cc(Nc2nccc(N3CCC(NC(=O)Nc4ccc5c(c4)OCO5)C3)n2)cc(OC)c1OC (centres unmarked) [GSK1379766]	0	0	0	0	14	0	0	7	0	4	0	3	7	0	6	0	97.6	0	0	31
Cc1ccccc1CC(=O)N1CCc2cc(-c3cn(C)c4ncnc(N)c34)ccc21 [GSK2603346]	4	4	22	90.1	13	5	0	0	0	10	0	5	8	0	0	0	53	8	0	32
CCNc1nccc(-c2c(-c3ccc(F)cc3)ncn2C2CCN(C)CC2)n1	0	100	0	0	0	0	0	5	0	0	0	0	0	0	0	0	9	0	9	0
CN(c1ccc(F)c(NC(=O)c2cccc(OC(C)(C)C#N)c2Cl)c1)c1ccc2nc(NC(=O)C3CC3)sc2n1	46	0	64	7	58	67	31	20	0	27	0	41	10	2	0	14	88	66	9	67
CC(=O)Nc1cn2nc(Oc3cccc(NC(=O)c4cccc(C(F)(F)F)c4)c3)ccc2n1	0	0	58	0	75	99.2	65	96	96.2	94.3	7	99.5	95.1	98.6	5	90.9	98.1	6	41	4
COc1cccc2c(-c3ccncc3)c(-c3ccc(F)cc3)nn12 [GW468513]	0	0	71	0	5	17	0	18	0	41	0	3	6	0	38	13	37	50	21	68
O=C(Nc1n[nH]c2cc(-c3cccs3)ccc12)C1CC1 [SB-731284]	0	34	4	7	0	0	13	0	0	0	0	0	0	0	0	0	55	12	0	0
Nc1cccc(-c2ccc3c(N)n[nH]c3c2)c1 [GSK2193613]	0	74	0	0	9	5	15	0	0	3	9	29	9	0	13	14	14	0	0	0
O=C(O)C(F)(F)F.O=c1[nH]ccc2nc(N[C@@H]3CCNC3)nc(Nc3cc(Cl)cc(Cl)c3)c12 [GSK2188764]	21	36	25	18	6	0	72	0	0	0	1	5	28	1	4	6	17	4	0	0
COc1cc(Nc2ccnc3cc(-c4ccncc4)ccc23)cc(OC)c1OC.Cl [GW494610]	0	4	58	0	96.9	83	48	48	37	0	0	99.2	74	57	0	50	98	49	50	5
Fc1cc(Cl)ccc1Nc1ccnc2cc(-c3ccc(CN4CCSCC4)o3)ccc12 [GW560106]	0	13	71	0	91.1	31	19	10	0	52	0	72	43	19	0	50	91.2	44	77	39
CN(c1ccc2c(c1)nc(NCc1ccccc1)n2C)c1ccnc(Nc2ccc(CS(C)(=O)=O)cc2)n1.Cl [GW811603]	0	0	0	0	0	13	27	0	10	0	20	47	0	0	0	2	87	35	28	17
Cc1cccc(Nc2nc(NCCN)ncc2C(N)=O)c1 [GSK1292139]	27	33	15	0	14	0	64	0	0	0	52	58	1	0	0	0	50	4	0	10
CN(C)CCOc1ccc(-c2cc(-c3ccc(Cl)c(O)c3)c(-c3ccncc3)[nH]2)cc1.Cl.Cl [SB-684387]	30	18	38	31	51	16	19	10	0	32	2	4	10	15	15	23	34	32	23	32
